Screening data as filed in PubChem.
MITF act: increases MITF-driven TRPM1 promoter luciferase signal | SK-MEL-5 TRPM1-promoter luciferase, 24 h; % of positive control, neutral wells = 0 | activation, % at 12.5 µM | 300,000 compounds, 0.75% hits | AID 588334;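 active = mean activation of at least 80% with every replicate also reaching 80%; inconclusive = mean reaches 80% but some replicate falls short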;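 note: 0% = neutral control wells and 100% = parthenolide positive control wells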
PfHsp90 set2: growth inhibition of yeast expressing Plasmodium Hsp90 | S. cerevisiae expressing PfHsp90, BacTiter-Glo ATP, 48 h; yeast lacking PDR1 and PDR3 efflux regulators | inhibition, % at 9.4 µM | 310,000 compounds, 0.32% hits;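 active = every replicate shows inhibition above about 80%, whatever the replicate mean, limit read from the data; inconclusive = mean inhibition reaches the set limit but some replicate falls short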;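 note: 0% = DMSO neutral controls and 100% = 20 µM radicicol positive controls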
Vif imaging: blocks HIV Vif function; HEK293T cells, Vif self-association by quenched fluorescence, imaging, 24 h; inhibition, % at 7.49 µM; 340,000 compounds, 0.35% hits; AID 602346; in the data active = inhibition above about 50%, passing the limit was not always enough; inconclusive = no clear call, values can overlap the other calls; inactive = below about 31%
esBAF inh: inhibitors of esBAF chromatin remodeling in mouse ES cells; AID 602393; reporter increase, % at 12.5 µM; Bmi1-luciferase knock-in reporter, 24 h; 100% = twice the neutral-well signal; 350,000 compounds, 2% hits; in the data active = activation above about 40%; inconclusive = no clear call, values can overlap the other calls;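 note: 0% = median of the plate's neutral control wells and 100% = double that signal; a rise in the Bmi1 reporter signal indicates esBAF inhibition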
Wnt bcat act: activates Wnt/beta-catenin signaling in a reporter cell assay; activator, plate reader; activation, % at 9.35 µM; 300,000 compounds, 1.2% hits; AID 743398; in the data active = activation above about 30%, passing the limit was not always enough; inconclusive = no clear call, values can overlap the other calls;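 note: 0% = neutral control wells and 100% = positive control wells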
N-glyco inh: blocks N-linked glycosylation in D54 reporter cells. D54 ERlucT glycosylation luciferase reporter, 24 h; percent of 100 nM tunicamycin response. 360,000 compounds, 0.23% hits. reporter increase, % at 12.5 µM;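 active = mean luciferase reporter signal, scaled so untreated is 0 and the glycosylation-blocking control 100, at or above a set limit in every replicate; inconclusive = mean reaches the limit but not every replicate does; inactive = mean below the limit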;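 note: luciferase carries N-glycosylation sites so blocking glycosylation raises the light; 0% = median of neutral control wells and 100% = median of 100 nM tunicamycin wells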
esBAF Ring1 qPCR: de-represses Ring1 in mouse ESCs, confirming esBAF inhibition; AID 743176; 550 tested, under 10 active; mouse ESC E14, Ring1 mRNA RT-qPCR fold change; fold change at 33 µM; shares compounds with esBAF inh;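 active = Ring1 gene expression raised more than 2-fold over untreated cells in both replicates at either tested dose; inconclusive = only one replicate above 2-fold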;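 note: Ring1 transcript normalised to actin housekeeping signal by TaqMan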
Fgf4 repress: confirmation of esBAF inhibitors: Fgf4 repression in mouse ESCs | mouse ESC E14, Fgf4 mRNA qPCR fold change; stronger effect = lower value | 550 compounds, 4% hits | Fgf4 expression fold change at 33 µM | shares compounds with esBAF inh | AID 743177;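 active = Fgf4 expression under 0.8 fold of control in both repeat measurements at one or both tested doses; inconclusive = under 0.8 fold in just a single repeat measurement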;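 note: Fgf4 transcript normalised to actin in duplex TaqMan qPCR; cells exposed to compound for 24 h before lysis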
esBAF Bmi1 qPCR: esBAF inhibition confirmed by Bmi1 de-repression; shares compounds with esBAF inh; mouse ESE14 ES cells, Bmi1 mRNA qPCR fold; stronger effect = higher value; fold change at 33 µM; 550 tested, under 10 active;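 active = Bmi1 expression fold change above 6 at either tested concentration, seen in replicate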
A549 cytotox: A549 cell cytotoxicity; cell viability change % (negative = cytotoxic), % at 25 µM, hits read low; shares compounds with esBAF inh; 550 tested, under 10 active; plate reader; call rule not given here
HepG2 tox SP: HepG2 cell cytotoxicity at single point | AID 743189 | activity change, negative = inhibition, % at 25 µM | 550 compounds, 4% hits | plate reader; stronger effect = lower value | shares compounds with esBAF inh; in the data active = activity change below about -50%
HEK293 cytotox SP: HEK293 cell cytotoxicity at single point | plate reader | 550 compounds, 3% hits | shares compounds with esBAF inh | activity change, negative = inhibition, % at 25 µM, hits read low | AID 743190; in the data active = activity change below about -38%, passing the limit was not always enough
Active calls of the source: *; u = inconclusive; x = no result given. A selection: hits, their analogues and other compounds. The true share with any hit is near 3%.

SMILES	MITF act	PfHsp90 set2	Vif imaging	esBAF inh	Wnt bcat act	N-glyco inh	esBAF Ring1 qPCR	Fgf4 repress	esBAF Bmi1 qPCR	A549 cytotox	HepG2 tox SP	HEK293 cytotox SP
COc1ccc(CNc2nc3ccccc3s2)cc1OC	x	1.7	-1.2	62.4*	4.3	1.0	0.989	0.87	1.58	-6.0	-4.9	-11.9
O=C(Nc1nc2ccc(Cl)cc2s1)c1cccc(N2C(=O)CCC2=O)c1	52.4	-12.3	-21.5	66.8*	u	0.5	1.67	1.02	1.33	-11.6	11.3	-0.2
CCOc1ccc(C2C=C(c3ccc(C)cc3)Nc3nnnn32)cc1 (stereo unspecified)	x	x	-1.6	x	x	-0.9	x	x	x	x	x	x
Fc1cc(Cl)cc2ccc(-c3ccccc3)nc12	x	x	-2.6	56.2*	6.0	-0.1	1.45	0.978	1.81	9.5	67.0	-5.2
NC1=C(Cl)C(=O)c2ccccc2C1=O	-94.0	-30.7	-5.1	x	-3.7	-14.0	x	x	x	x	x	x
CC1(C)CNC(=O)c2sc(NC(=O)c3ccccc3)nc2C1	90.7*	-75.4	4.5	84.3*	0.1	0.0	1.12	1.01	1.51	-1.9	-26.0	-24.0
CCCCc1nc2cc(C(=O)N3CCN(c4nc(C)cnc4C)CC3)ccc2o1	u	23.6	-21.9	64.1*	3.5	-0.4	1.02	0.907	1.15	-8.1	-0.3	-21.5
CCOc1cc(N2CCOCC2)c(OCC)cc1NC(=O)C(C)(C)C	4.5	-39.8	-3.3	x	11.6	0.5	x	x	x	x	x	x
O=C1CCCc2cc3c(ccc4ccccc43)cc21	43.4	-9.9	-11.4	75.0*	-3.3	-1.8	0.845	0.815	1.2	-6.8	-38.7	16.0
Clc1ccc(-c2cn3cccnc3n2)cc1Cl	59.5	-7.0	-2.9	73.1*	16.8	0.5	1.04	1.34	0.922	11.9	-25.0	2.7
COc1ccccc1CCC(=O)Nc1nc2ccccc2[nH]1	79.7	-4.1	13.9	60.9*	30.9*	7.1	1.11	0.379*	6.92*	-1.7	-11.0	16.2
Oc1ccccc1N=Nc1ccccc1O	-13.1	0.3	1.4	x	-0.9	-9.0	x	x	x	x	x	x
CC(=O)Nc1ccc(-c2nc3c(C)cccc3[nH]2)cc1	x	x	3.4	60.1*	47.7*	-2.5	1.3	0.858	1.83	-5.8	-1.2	-2.0
O=C(NC1CCCCC1)N1CCc2ccccc2C1	77.1	10.3	-10.8	67.0*	9.8	-1.3	1.14	1	1.87	-7.5	-25.5	-11.1
c1ccc(Nc2nc(-c3ccncc3)cs2)cc1	143.6*	-8.7	-4.4	58.9*	x	-6.4	1.38	1.08	3.48	-11.5	43.3	-8.2
COC(=O)CCCC(=O)N1CCCC(C(=O)c2ccc(OC)cc2C)C1 (stereo unspecified)	6.7	-3.3	-0.7	x	1.0	2.3	x	x	x	x	x	x
Cc1ccnc(NC(=O)c2oc3ccccc3c2C)c1	5.7	x	-8.8	-12.1	-4.8	-18.0	x	x	x	x	x	x
O=C(CCN1C(=O)/C(=C/C=C/c2ccccc2)SC1=S)Nc1cccnc1	52.3	-13.2	56.7*	66.6*	21.0	2.5	1.2	0.591*	3.99	-10.4	-5.4	-5.0
O=C(/C=C1\OCc2ccccc21)OCc1ccccc1	x	x	x	x	21.2	x	x	x	x	x	x	x
CCc1ccc(S(=O)(=O)c2n[nH]n3c2nc(=O)c2ccccc23)cc1	-7.2	-26.7	0.6	1.0	-0.7	2.4	x	x	x	x	x	x
Cc1occc1C(=O)Nc1cccc2ccccc12	43.7	2.5	0.2	x	u	-7.8	x	x	x	x	x	x
O=[N+]([O-])c1ccc(NN=C(c2ccccc2)c2ccccc2)nc1	1.3	-15.5	-2.0	-5.8	-0.5	-3.7	x	x	x	x	x	x
COc1ccc(-c2cc(C(=O)N3CCN(c4ccccc4)CC3)no2)cc1	55.5	2.8	-6.5	60.0*	-3.5	2.8	1.31	0.927	1.65	4.0	34.4	-9.0
Cc1cc(-c2nnc(-c3cccc(C(F)(F)F)c3)o2)no1	61.0	-0.4	-2.2	59.3*	19.3	0.2	1.18	0.852	1.61	3.3	-45.8	-9.0
c1ccc(-c2cc(-c3ccccc3)ncn2)cc1	x	-8.2	1.0	x	13.7	1.0	x	x	x	x	x	x
SMILES	MITF act	PfHsp90 set2	Vif imaging	esBAF inh	Wnt bcat act	N-glyco inh	esBAF Ring1 qPCR	Fgf4 repress	esBAF Bmi1 qPCR	A549 cytotox	HepG2 tox SP	HEK293 cytotox SP
CCCCCCOC(=O)C1=C(C)NC(=O)NC1c1ccc2c(c1)OCO2 (stereo unspecified)	7.7	-0.6	-0.3	-4.2	-2.0	0.4	x	x	x	x	x	x
Cc1ccc(CNC(=O)c2ccc(Cn3cc(-c4ccc(C)cc4)nc3-c3ccncc3)cc2)cc1	x	-12.7	-4.0	99.4*	47.0*	-1.0	1.44	1	1.88	-9.0	20.7	-13.9
CS(=O)(=O)c1cccc(-c2csc(N3CCC(C(N)=O)CC3)n2)c1	49.7	-16.2	-0.7	67.9*	8.6	1.5	1.2	0.862	1.26	-6.4	2.5	-5.9
CC1CCCN(C(=O)CNC(=O)c2sc3ccccc3c2Cl)C1 (stereo unspecified)	126.5*	-23.2	-11.8	82.5*	23.6	-3.1	0.95	0.995	1.25	-0.2	1.5	-7.0
Cc1ccc(C)c(N2CCN(C(=O)CCc3nc(-c4cccc(Cl)c4)no3)CC2)c1	72.9	11.7	x	89.9*	0.4	0.6	1.05	1.23	0.861	1.8	-37.0	-0.3
O=S1(=O)c2ccccc2OC(COCc2ccccc2)CN1C1CC1 (stereo unspecified)	-1.7	-15.7	-7.2	2.9	-1.1	4.0	x	x	x	x	x	x
Cc1cc(C)cc(N(CC(=O)Nc2ccc(-c3nc4ccc(C)cc4s3)cc2)S(C)(=O)=O)c1	57.9	-20.5	-1.4	46.9*	38.5*	-3.4	1.02	0.918	1.45	-7.6	-44.8	-8.6
CC(=O)Nc1ccc(Nc2nc(C)nc3c2oc2ccccc23)cc1	x	x	-11.2	9.2	-0.5	7.0	x	x	x	x	x	x
CCCC1CCC(c2nc(-c3cccnc3)no2)CC1 (stereo unspecified)	73.2	x	-1.9	60.1*	x	0.5	1.2	u	1.66	-2.6	-27.3	-9.8
O=C1NC(=Nc2ccccc2)S/C1=C\c1cccn1-c1ccccc1	21.2	17.7	-19.9	67.0*	x	17.6	2.59*	0.444*	10.7*	-9.8	14.3	-43.3
Cc1ccccc1NC(=O)CSc1ccc(-c2ccc(-n3cccn3)cc2)nn1	13.6	-15.8	0.5	17.4	11.3	-0.3	x	x	x	x	x	x
COc1ccc(OCCn2c(=O)sc3ccccc32)cc1	58.2	-9.8	22.0	x	-0.9	-2.0	x	x	x	x	x	x
